# Assay outcomes as filed in PubChem.
# NPSR antagonist: antagonists of human neuropeptide S receptor cAMP signaling | Q6W5P4 | CHO-NPSR cells, cAMP TR-FRET, antagonist mode | Potency, µM (top dose mostly 38.3 µM), inactives show top-dose activity change, negative = inhibition, most hits filed as inhibitors | 220,000 tested, 1% active; active = well fitted curve in the direction sought with a large enough effect; inconclusive = small, poorly fitted or top-dose-only effect, or another doubt; inactive = no such curve, though single readings can be large; an effect the other way counts as inactive or inconclusive; note: potency is the fitted concentration of half-maximal effect; nearly all actives have a fitted effect of over 50% in size
# Sfp inh: blocks B. subtilis Sfp PPTase activity | Q9F4F7 | Biochemical Sfp PPTase activity, qHTS | Potency, µM, for the others: largest response in the series, negative = inhibition, actives largely listed as inhibitors | 310,000 tested, 3.5% active; active = well fitted curve in the direction sought with a large enough effect; inconclusive = small, poorly fitted or top-dose-only effect, or another doubt; inactive = no such curve, though single readings can be large; an effect the other way counts as inactive or inconclusive;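 note: the enzyme is Sfp with the accession as filed and its product quenches rhodamine fluorescence; potency is the fitted concentration of half-maximal effect; 0% = enzyme reaction without inhibitor and -100% = no enzyme wells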
#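 With Hepes-Na pH 7.6 buffer containing 10 mM MgCl2, Sfp (15 nM) modified BHQ-2-YbbR (12.5 uM) using rhodamine-CoA (5 uM). Two reads 30 minutes apart at 525/598 nm yielded each well's rate.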
# FBPA coupling cs: inhibits coupling enzyme system, counter-screen for aldolase hits. coupling enzyme system counterscreen, AmpLite Red fluorescence. activity change, negative = inhibition, % at 58.2 µM, hits read low. 290,000 tested, 0.67% active. AID 2472; in the data active = activity change below about -30%
#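 Counterscreen of the coupled detection system alone, without aldolase: glyceraldehyde-3-phosphate coupling enzymes plus AmpLite Red readout. Compounds at 57.5 uM final, 10 min RT preincubation, 20 min RT reaction, fluorescence 525/598 nm.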
# KDM4E inh: JMJD2E (human) inhibition | B2RXH2 | JMJD2E catalytic domain, FDH-coupled NADH fluorescence (FDH is formaldehyde dehydrogenase) | Potency, µM (series often up to 57.1 µM), inactives show top-dose activity change, negative = inhibition, actives largely listed as inhibitors | 230,000 tested, 1.6% active | AID 2147;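 note: potency is the fitted concentration of half-maximal effect; 0% = wells with enzyme and -100% = buffer wells without enzyme; nearly all actives have a fitted effect of over 50% in size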
# Target sequence (B2RXH2 1-337 limits assumed): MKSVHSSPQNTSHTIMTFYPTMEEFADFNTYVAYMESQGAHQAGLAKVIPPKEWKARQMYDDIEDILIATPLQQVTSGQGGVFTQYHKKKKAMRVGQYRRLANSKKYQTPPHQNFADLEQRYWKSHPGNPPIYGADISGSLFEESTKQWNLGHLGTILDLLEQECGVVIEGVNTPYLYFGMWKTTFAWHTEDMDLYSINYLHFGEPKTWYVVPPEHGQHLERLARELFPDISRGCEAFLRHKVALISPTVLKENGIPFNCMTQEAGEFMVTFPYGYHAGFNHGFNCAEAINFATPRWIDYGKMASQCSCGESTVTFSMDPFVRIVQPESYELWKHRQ
# RGS12 GoLoco inh: inhibitors of human Gai1-RGS12 GoLoco interaction (red fluorophore). P63096. Gai1:RGS12 GoLoco peptide FP, rhodamine, 10 min. Potency, µM (top dose mostly 61.6 µM), for the others: at the top dose activity, negative = inhibition, usual class: inhibitors. 230,000 tested, 0.44% active. AID 880; active = well fitted inhibition curve with a large enough effect, not every such curve was filed as active; inactive = no such curve, though single readings can be large or run the other way; note: potency is the fitted concentration of half-maximal effect; nearly all actives have a fitted effect of over 30% in size
# Target sequence (P63096 whole entry, looked up): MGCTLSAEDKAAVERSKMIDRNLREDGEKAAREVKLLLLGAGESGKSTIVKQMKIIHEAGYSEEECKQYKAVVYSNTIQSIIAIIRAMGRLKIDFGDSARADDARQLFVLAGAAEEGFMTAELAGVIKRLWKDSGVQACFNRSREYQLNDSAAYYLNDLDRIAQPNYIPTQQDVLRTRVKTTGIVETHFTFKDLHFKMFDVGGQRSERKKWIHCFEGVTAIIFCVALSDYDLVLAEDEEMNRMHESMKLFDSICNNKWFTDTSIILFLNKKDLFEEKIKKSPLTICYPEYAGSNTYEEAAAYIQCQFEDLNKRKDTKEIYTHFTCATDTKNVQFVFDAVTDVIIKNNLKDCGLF
# ALDH1A1 inh: inhibitors of human aldehyde dehydrogenase 1A1. P00352. Purified ALDH1A1, NADH fluorescence, propionaldehyde substrate. 220,000 tested, 7.3% active. Potency, µM (series often up to 75.3 µM), for inactives: at the highest dose activity, negative = inhibition, usual class: inhibitors. AID 1030;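 note: potency is the fitted concentration of half-maximal effect; plate controls were no enzyme wells and a reference inhibitor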
# * hit, by the source's call; u = inconclusive; x = no result shown; ! = not confirmed by another sample; [ ] = another dose, or the depositor's remark. Hits are enriched below; roughly 8.5% of the tested compounds scored in any of these assays. Unless noted, calls come from the whole dose curve; as a rule, active = well fitted inhibition curve with a large enough effect (not every such curve was filed as active); inconclusive = small, poorly fitted or top-dose-only effect, or another doubt; inactive = no such curve, though single readings can be large or run the other way. Unless noted, % is set by controls: 0 for no effect and ±100 for the full control effect.
SMILES,NPSR antagonist,Sfp inh,FBPA coupling cs,KDM4E inh,RGS12 GoLoco inh,ALDH1A1 inh
O=C(CCOc1ccccc1)Nc1ccc(S(=O)(=O)N2CCCC2)cc1,-21.9%[7.67 µM],-1.5%,-1.4,-10.9%,8.9%,22.4µM*
Cn1c(NNC(=O)c2ccccc2F)cc(=O)n(C)c1=O,5.1%,-10.9%,-30.2*,1.5%,3.5%,x
CC(C[N+](C)(C)C)OC(=O)C1(c2ccccc2)CCCC1 (stereo not given),15.4%,4.8%,2.1,1.0%,-21.8%,x
COc1cc(/C=C/c2cccc[n+]2C)ccc1OCC(=O)Nc1ccccc1C,x,16.5%,2.0,x,x,x
COC(=O)CCC(=O)OC1(C)C(=O)C2=CN(CC(C)C)C(c3ccc(OC)cc3)=CC2=C(Br)C1=O (stereo not given),-24.2%,u,-40.3*!,u,16.3%[14.2 µM],2.6%[13.5 µM]
O=C(Cn1ncc(Cl)c(Cl)c1=O)N1CCN(Cc2ccccc2)CC1,-52.9%,-15.3%,-2.1,-4.1%,14.4%,28.2µM*
O=C(/C=C/c1ccc(Br)o1)NC(c1ccccc1)c1ccccc1,u,20µM*,-0.2,-21.7%,-9.4%,22.4µM*
COc1ccccc1/C=C1\NC(=S)N(CC2CCCO2)C1=O (stereo not given),-9.9%[46.1 µM],7.3%,-9.0,2.8%,2.4%,0.501µM*
Cn1c(=O)[nH]c(=O)c2c1nc(Br)n2Cc1ccccc1Cl,-3.0%[46.1 µM],9.0%,-2.4,-1.2%,10.1%,-15.7%
O=C1C(NS(=O)(=O)c2cccs2)=C(N2CCN(c3cccc(C(F)(F)F)c3)CC2)C(=O)c2ccccc21,10µM*,-9.5%,-27.7,-7.4%,9.8%,u
CN1CCN(CCCNC(=O)c2ccc(/C=C3/Sc4ccccc4N(Cc4cccc(Cl)c4)C3=O)cc2)CC1,-34.3%,50.1µM*,-0.3,u,11.1%,-1.4%
NC(=O)C1CC(=O)N(c2ccc(OCc3ccc([N+](=O)[O-])cc3)cc2)C1 (stereo not given),x,4.8%,0.3,x,x,x
CC(=O)NCC1(O)CCCC(C)C1 (stereo not given),-13.6%,24.0%,0.3,5.2%,-4.8%,x
N=c1ccn(Cc2ccc(Cl)cc2)cc1,-22.2%[46.1 µM],-12.9%,-1.2,-2.6%,-32.2%,25.1µM*
[O-][n+]1onc2c1CCC(=N/O)/C2=N\Nc1ccccc1,u,31.6µM*,-26.8,14.2%,14.1µM*,3.55µM*
O=C1C(Cl)=C(N2CCC(C(=O)O)CC2)C(=O)c2ccccc21,-6.5%[7.67 µM],u,-28.5,-20.3%,3.5%,x
CC1=C/C(=N\OS(=O)(=O)c2ccccc2)C(C(C)C)=CC1=O,10µM*,-28.1%,-70.1*,3.98µM*,-0.6%,u
CCN(CC)c1ccc(N=Cc2c(C)[nH]c3ccccc23)cc1,-39.5%,50.1µM*,-17.7,0.794µM*,31.2%,0.447µM*
CS(=O)(=O)N1CCC(C(=O)NCCC2=CCCCC2)CC1,-6.2%[46.1 µM],19.3%,-0.7,9.5%,-13.2%,u
CCN=C1SC(CC(=O)NCCc2ccc(OC)c(OC)c2)C(=O)N1CC (stereo not given),u,2.4%,0.6,5.7%,6.1%,20µM*
C/C(=N/NC(=O)CN(c1ccccc1)S(=O)(=O)c1ccccc1)c1ccccc1O,x,24.6%,-1.4,x,x,x
CC1(OC(=O)CCc2ccccc2)C(=O)C=C2C=C(c3ccc(C#N)cc3)N(Cc3ccccc3)C=C2C1=O (stereo not given),-42.4%,u,-9.8,15.8µM*,-0.6%[14.2 µM],u
COCCN1CN(S(=O)(=O)c2ccc(Cl)cc2)c2nc3ccccc3nc21,-15.8%[46.1 µM],10.5%,-0.4,u,7.8%,23.8µM*
COc1ccc(CC(=O)NC(C)c2nnc(SCC(=O)Nc3cc(C)ccc3OC)n2C)cc1 (stereo not given),-5.1%,-18.3%,-0.6,7.8%,11.8%,-1.5%
NC(=O)CC(NC(=O)c1ccc(Cl)cc1)C(=O)NCCc1ccc(S(N)(=O)=O)cc1 (stereo not given),x,-12.9%,-0.4,x,x,x
SMILES,NPSR antagonist,Sfp inh,FBPA coupling cs,KDM4E inh,RGS12 GoLoco inh,ALDH1A1 inh
COc1cc(/C=N/NC(=O)c2ccncc2)ccc1OCCN1CCCCC1,3.7%,12.7%,1.6,4.0%,6.1%,2.3%
CC(=O)N1CCN(c2ccc([N+](=O)[O-])cc2)CC1,-10.5%,1.1%,5.1,2.3%,9.2%,0.9%
c1ccc2c(c1)ncn2Cc1nnc2sc(-c3ccc4c(c3)OCO4)nn12,-13.1%[46.1 µM],-54.9%,0.0,u,-0.7%,u
COc1cc(NC(=O)c2cc([N+](=O)[O-])ccc2NC(=O)CN2CCN(c3ccccn3)CC2)cc(OC)c1,x,-1.8%,x,x,x,x
O=c1c(-c2ccc([N+](=O)[O-])cc2)coc2c(O)c(O)ccc12,0.7%,1.4%,-5.8,14.1µM*,-7.5%,x
[O-]/[N+](=C/c1ccc(F)cc1)c1ccc(Cl)cc1,0.2%[46.1 µM],39.8µM*,0.3,3.0%,9.0%,6.31µM*
O=C(O)CC(CCc1ccccc1)OC1OC(CO)C(O)C(O)C1O (stereo not given),10.5%,-8.0%,0.8,25.1µM*,1.9%,x
COc1ccc(CCN2C(=O)CC(N3CCN(c4ccccn4)CC3)C2=O)cc1OC (stereo not given),7.2%[46.1 µM],10.6%,-0.9,2.6%,-7.7%,25.1µM*
O=[N+]([O-])c1ccccc1OCCN1CCOCC1,x,-2.2%,-0.5,x,x,x
CC(C)N(Cc1ccccc1)C(=O)/C=C/c1ccccc1[N+](=O)[O-],-33.1%,11.1%,0.6,-22.2%,13.2%,5.62µM*
COc1cccc2c1nc(C)c1cc(C)oc12,-0.1%[46.1 µM],-4.8%,4.7,u,12.6%,u
Cc1cc(C)cc(-n2c3nc4ccccc4nc3c3c(=O)n(Cc4ccco4)cnc32)c1,10µM*,7.08µM*,3.4,u,14.5%,u
Cc1ccc2nc(NC(=O)CCCc3nc4ccccc4s3)sc2c1,-13.9%[46.1 µM],-21.7%,-0.6,2.2%,-30.7%,-11.1%
CC(C)NC(=O)/C(=C/c1cn(-c2ccccc2)nc1-c1cccc([N+](=O)[O-])c1)NC(=O)c1ccccc1,5.8%,2.9%,-5.3,-2.2%,6.1%,14.1µM*
Cc1ccc(NC(=O)CN2CCCN(S(=O)(=O)c3ccc(Br)s3)CC2)cc1,u,-2.7%,-1.3,6.6%,1.1%,20µM*
CC(C)(C)NC(=O)CN(Cc1cccs1)C(=O)CN1C(=O)C(=O)c2ccccc21,21.4%,2.4%,-7.1,-7.2%,-7.0%,0.0282µM*
c1ccc(-c2n[nH]c(-c3ccccn3)n2)nc1,3.7%[46.1 µM],20µM*,1.8,8.2%,7.7%,5.5%
CC(C)C(=O)O/N=C(\N)c1ccc(Oc2ccc(Cl)cc2)c([N+](=O)[O-])c1,-0.6%,-12.9%,0.9,5.9%,1.3%,x
CCc1ccc(C(=O)NNC(=S)Nc2ccc(S(N)(=O)=O)cc2)s1,4.1%,21.1%,2.3,u,-1.3%,u
CN1CCN(c2ncc3nc(-c4cn(C)c5ccccc45)c(=O)n(CCC#N)c3n2)CC1,x,-2.5%,-4.1,x,-4.8%,u
Cc1ccc(F)cc1NC(=O)C1C2CCC(O2)C1C(=O)O (stereo not given),x,6.7%,-2.0,x,x,x
Cc1ccc(S(=O)(=O)Cc2ccc(C(=O)O)o2)cc1,-8.3%[46.1 µM],-3.3%,0.6,-13.8%,-17.9%,8.91µM*
COc1ccc(CCNC(=O)C23CN(Cc4ccccc4)CC2C(c2ccc([N+](=O)[O-])cc2)=NO3)cc1 (stereo not given),u,50.1µM*,-4.1,-2.3%,-13.0%,15.8µM*
OC(CNC1CCCc2ccccc21)COc1ccc2ccccc2c1 (stereo not given),-3.6%,-32.2%,0.3,u,1.0%,u
CC/C(=N\NC(=O)CNC(=O)/C=C/c1ccco1)c1ccccc1,-8.2%[46.1 µM],-0.6%,4.0,16.8%,8.2%,14.1µM*
O=C1CC(N2CCC(c3nc4ccccc4[nH]3)CC2)C(=O)N1c1ccccc1F (stereo not given),1.3%,8.4%,1.4,10.4%,-4.7%,10µM*
COc1ccc(NC(=O)CSc2c(C)n[nH]c2C)cc1,4.4%[46.1 µM],6.5%,-1.5,-0.4%,-15.6%,15.8µM*
COC(=O)c1ccc(C(NC(=O)OCc2ccccc2)/C(C)=C/[C@@H](C)C(=O)N[C@@H](CO)Cc2ccccc2)cc1 (stereo not given in full),x,28.7%,-0.3,-13.5%,0.2%,u
